Test results from publication PMC7862700, “An all-to-all approach to the identification of sequence-specific readers for epigenetic DNA modifications on cytosine”.

Columns and labels:
Assay in all cases: DAPPL (digital affinity profiling via proximity ligation, sequencing); 10 mM Tris-HCl pH 7.5, 50 mM NaCl, 1 mM DTT, 4% glycerol, room temperature, 30 min; GST-TFs on glutathione beads, 16-mer random dsDNA library, 0.1% formaldehyde crosslink after washing; high values mean tight binding
Conditions in all cases: protein: recombinant; tags: N-terminal GST; dsDNA, one strand shown
[1] = target: T1, FLI1 (Homo sapiens, UniProt Q01543 1-452)
T1 sequence: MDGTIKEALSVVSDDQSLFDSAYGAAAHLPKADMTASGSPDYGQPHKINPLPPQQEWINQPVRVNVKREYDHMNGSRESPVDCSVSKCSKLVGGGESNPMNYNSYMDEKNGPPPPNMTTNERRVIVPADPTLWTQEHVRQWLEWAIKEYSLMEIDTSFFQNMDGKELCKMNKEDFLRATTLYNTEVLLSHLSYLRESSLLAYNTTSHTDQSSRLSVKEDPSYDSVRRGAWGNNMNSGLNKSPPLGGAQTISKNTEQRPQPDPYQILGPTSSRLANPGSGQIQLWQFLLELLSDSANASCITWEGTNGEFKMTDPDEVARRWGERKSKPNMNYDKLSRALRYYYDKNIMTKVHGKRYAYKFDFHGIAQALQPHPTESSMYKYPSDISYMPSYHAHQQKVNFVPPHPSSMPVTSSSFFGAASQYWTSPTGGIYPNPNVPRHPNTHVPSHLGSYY
Summary of the method: (§1)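 Yeast served to express human transcription factors as GST fusions, which were then captured on glutathione beads and labelled with DNA barcodes. Pooled with a tag-only sample, they were incubated with 200 nmole of a 16-mer random double-stranded DNA library for 30 min at room temperature in Tris/NaCl/DTT/glycerol buffer, washed, crosslinked with 0.1% formaldehyde, ligated by proximity, amplified by PCR and sequenced. Dividing each hexamer's read frequency for a factor by its frequency for the tag-only sample gives the binding signal.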

[2] = target: T2, ELK1 (Homo sapiens, UniProt P19419 1-428)
T2 sequence: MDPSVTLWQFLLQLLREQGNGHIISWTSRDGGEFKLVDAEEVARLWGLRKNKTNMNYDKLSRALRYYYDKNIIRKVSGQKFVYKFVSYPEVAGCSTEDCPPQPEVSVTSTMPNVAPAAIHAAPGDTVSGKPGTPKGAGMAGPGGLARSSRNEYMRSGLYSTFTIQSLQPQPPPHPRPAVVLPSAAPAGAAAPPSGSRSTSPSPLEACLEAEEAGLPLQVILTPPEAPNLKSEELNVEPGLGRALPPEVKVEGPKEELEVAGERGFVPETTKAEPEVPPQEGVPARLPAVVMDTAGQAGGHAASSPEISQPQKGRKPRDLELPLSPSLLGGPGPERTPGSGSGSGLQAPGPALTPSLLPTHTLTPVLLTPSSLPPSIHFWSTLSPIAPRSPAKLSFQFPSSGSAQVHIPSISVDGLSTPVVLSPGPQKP
Summary of the method: as §1

[3] = target: T3, GABPA (Homo sapiens, UniProt Q06546 1-454)
T3 sequence: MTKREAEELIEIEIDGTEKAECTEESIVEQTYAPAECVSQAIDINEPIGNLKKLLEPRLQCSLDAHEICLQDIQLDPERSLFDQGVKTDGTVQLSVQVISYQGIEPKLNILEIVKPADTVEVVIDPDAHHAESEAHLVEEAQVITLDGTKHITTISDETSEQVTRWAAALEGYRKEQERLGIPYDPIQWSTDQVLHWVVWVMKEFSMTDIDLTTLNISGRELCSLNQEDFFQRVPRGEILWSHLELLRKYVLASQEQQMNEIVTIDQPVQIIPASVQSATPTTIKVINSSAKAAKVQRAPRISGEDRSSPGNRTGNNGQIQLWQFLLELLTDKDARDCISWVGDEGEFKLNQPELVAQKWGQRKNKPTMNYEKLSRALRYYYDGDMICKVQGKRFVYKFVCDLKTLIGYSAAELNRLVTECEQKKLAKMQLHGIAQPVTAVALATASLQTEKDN
Summary of the method: as §1

[4] = target: T4, ERG (Homo sapiens, UniProt P11308 1-479)
T4 sequence: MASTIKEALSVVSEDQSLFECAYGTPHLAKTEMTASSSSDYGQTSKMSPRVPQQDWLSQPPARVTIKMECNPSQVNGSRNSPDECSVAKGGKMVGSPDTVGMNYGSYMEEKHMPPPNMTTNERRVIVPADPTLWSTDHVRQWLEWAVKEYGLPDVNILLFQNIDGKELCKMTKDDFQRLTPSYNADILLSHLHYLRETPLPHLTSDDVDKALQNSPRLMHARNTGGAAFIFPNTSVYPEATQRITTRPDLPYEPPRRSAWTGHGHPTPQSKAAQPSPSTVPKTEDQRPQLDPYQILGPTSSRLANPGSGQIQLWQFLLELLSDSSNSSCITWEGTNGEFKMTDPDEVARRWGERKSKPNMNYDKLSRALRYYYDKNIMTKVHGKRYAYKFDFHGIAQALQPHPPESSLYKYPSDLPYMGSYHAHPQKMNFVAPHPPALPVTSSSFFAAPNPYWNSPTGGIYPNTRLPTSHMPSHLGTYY
Summary of the method: as §1

[5] = target: ELF1 (Homo sapiens, UniProt P32519 1-619)
ELF1, sequence (P32519 whole entry): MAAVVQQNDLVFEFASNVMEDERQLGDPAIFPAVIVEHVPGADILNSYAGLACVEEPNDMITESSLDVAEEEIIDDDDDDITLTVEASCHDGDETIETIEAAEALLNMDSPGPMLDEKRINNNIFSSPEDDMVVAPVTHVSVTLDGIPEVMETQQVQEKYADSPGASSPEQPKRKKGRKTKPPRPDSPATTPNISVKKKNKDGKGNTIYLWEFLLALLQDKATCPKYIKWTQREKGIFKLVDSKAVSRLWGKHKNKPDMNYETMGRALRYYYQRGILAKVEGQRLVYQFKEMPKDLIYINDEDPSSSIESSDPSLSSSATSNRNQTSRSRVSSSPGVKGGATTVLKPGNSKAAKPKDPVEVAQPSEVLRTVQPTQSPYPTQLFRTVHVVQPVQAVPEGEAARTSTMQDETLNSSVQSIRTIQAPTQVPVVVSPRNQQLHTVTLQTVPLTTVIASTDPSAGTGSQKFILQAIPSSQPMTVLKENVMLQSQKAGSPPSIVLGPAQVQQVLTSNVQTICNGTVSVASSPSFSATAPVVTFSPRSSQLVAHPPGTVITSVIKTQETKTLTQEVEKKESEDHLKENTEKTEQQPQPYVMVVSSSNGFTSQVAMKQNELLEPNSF
Summary of the method: as §1

[6] = target: T5, EHF (Homo sapiens, UniProt Q9NZC4 1-300)
T5 sequence: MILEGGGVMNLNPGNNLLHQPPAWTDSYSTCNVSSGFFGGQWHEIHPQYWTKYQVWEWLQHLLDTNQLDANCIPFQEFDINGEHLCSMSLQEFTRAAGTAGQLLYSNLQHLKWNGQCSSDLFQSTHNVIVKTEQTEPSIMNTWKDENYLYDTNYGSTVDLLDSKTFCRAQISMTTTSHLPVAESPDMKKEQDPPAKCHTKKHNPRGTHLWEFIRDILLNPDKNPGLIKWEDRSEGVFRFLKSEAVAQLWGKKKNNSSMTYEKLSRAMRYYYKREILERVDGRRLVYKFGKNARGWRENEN
Summary of the method: as §1

[7] = target: SPI1 (Homo sapiens, UniProt P17947 1-270)
Summary of the method: as §1

[8] = target: SPIB (Homo sapiens, UniProt Q01892 1-262)
SPIB, sequence (Q01892 whole entry): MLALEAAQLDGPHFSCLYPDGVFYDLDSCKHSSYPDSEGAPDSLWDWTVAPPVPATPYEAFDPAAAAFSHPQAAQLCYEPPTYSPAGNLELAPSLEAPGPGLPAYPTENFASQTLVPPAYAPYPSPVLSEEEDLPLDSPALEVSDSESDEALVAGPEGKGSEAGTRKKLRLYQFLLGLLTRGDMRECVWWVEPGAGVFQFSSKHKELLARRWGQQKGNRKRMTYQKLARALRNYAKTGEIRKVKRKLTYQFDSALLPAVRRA
Summary of the method: as §1

[9] = target: T6, ELK3 (Homo sapiens, UniProt P41970 1-407)
T6 sequence: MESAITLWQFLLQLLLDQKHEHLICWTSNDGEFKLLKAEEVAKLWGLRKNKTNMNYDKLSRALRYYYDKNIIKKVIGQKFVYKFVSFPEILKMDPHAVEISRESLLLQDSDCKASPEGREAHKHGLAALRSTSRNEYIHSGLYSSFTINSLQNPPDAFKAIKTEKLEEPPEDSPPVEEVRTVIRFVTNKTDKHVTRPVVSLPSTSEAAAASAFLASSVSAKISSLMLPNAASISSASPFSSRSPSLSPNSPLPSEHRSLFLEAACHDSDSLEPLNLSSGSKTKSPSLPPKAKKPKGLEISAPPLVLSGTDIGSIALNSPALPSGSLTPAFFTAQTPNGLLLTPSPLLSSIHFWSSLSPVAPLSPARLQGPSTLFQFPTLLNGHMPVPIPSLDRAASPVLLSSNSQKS
Summary of the method: as §1

[10] = target: T7, SPIC (Homo sapiens, UniProt Q8N5J4 1-248)
T7 sequence: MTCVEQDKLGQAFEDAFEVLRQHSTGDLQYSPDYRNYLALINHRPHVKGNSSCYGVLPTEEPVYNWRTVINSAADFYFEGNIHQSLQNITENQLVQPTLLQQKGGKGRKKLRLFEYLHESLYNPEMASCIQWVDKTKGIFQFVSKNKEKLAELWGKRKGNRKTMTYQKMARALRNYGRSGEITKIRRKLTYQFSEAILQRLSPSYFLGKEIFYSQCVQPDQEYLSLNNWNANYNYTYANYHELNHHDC
Summary of the method: as §1

ACCCCT
binding signal [1]: 1.11 fold enrichment (6-mer frequency, TF over GST control) | binding signal [2]: 1.07 fold enrichment (6-mer frequency, TF over GST control) | binding signal [3]: 1.04 fold enrichment (6-mer frequency, TF over GST control) | binding signal [4]: 1.01 fold enrichment (6-mer frequency, TF over GST control) | binding signal [5]: 1.16 fold enrichment (6-mer frequency, TF over GST control) | binding signal [6]: 1.09 fold enrichment (6-mer frequency, TF over GST control) | binding signal [7]: 1.1 fold enrichment (6-mer frequency, TF over GST control) | binding signal [8]: 1.08 fold enrichment (6-mer frequency, TF over GST control) | binding signal [9]: 1.08 fold enrichment (6-mer frequency, TF over GST control) | binding signal [10]: 1.05 fold enrichment (6-mer frequency, TF over GST control)
